From PubChem BioAssay
ALDH1A1 block: ALDH1A1 (human) enzyme inhibition. Potency, µM (top dose mostly 75.3 µM), usual class: inhibitors. 220,000 compounds, 7.3% hits. Purified ALDH1A1, NADH fluorescence, propionaldehyde substrate
Target sequence (P00352 whole entry, looked up): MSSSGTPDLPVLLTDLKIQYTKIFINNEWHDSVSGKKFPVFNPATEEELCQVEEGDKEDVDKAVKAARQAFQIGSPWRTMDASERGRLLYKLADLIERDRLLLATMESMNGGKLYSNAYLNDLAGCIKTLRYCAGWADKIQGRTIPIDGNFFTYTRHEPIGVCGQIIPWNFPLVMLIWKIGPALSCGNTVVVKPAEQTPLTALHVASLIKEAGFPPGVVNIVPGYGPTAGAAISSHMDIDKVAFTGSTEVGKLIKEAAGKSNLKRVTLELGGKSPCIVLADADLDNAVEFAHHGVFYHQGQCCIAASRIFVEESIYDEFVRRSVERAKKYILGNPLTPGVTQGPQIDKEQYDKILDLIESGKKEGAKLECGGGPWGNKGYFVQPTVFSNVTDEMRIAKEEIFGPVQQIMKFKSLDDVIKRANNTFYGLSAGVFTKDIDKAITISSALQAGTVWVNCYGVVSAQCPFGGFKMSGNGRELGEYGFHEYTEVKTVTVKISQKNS
HPGD block: HPGD (human) dehydrogenase inhibition; P15428; 150,000 compounds, 4.3% hits; AID 894; Potency, µM, most hits filed as inhibitors; purified HPGD, NADH fluorescence kinetic, PGE2 substrate
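NADH formation kinetics: reaction with 30 uM PGE2 and 1 mM NAD+ (final), 20 nM enzyme, Tris-HCl pH 8 with Tween 20, after 15 min compound preincubation at room temperature. Fluorescence change, last versus first of five reads.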
KinaseGlo FLuc: blocks Kinase-Glo luciferase, a counter-screen artifact. Q27757. Potency, µM (highest dose often 38.3 µM), usual class: inhibitors. 200,000 compounds, 0.28% hits. Kinase-Glo luciferase, ATP luminescence, 8 min; active means well fitted inhibition curve with a large enough effect; inconclusive means small, poorly fitted or top-dose-only effect; further: nearly all actives have a fitted effect of over 60% in size
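Compounds were added to a substrate mix at pH 7.2 (50 mM imidazole, 10 uM ATP, within the enzyme's linear range), followed by Kinase-Glo detection reagent; luminescence was measured after 8 minutes at ambient temperature.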
PNC assembly inh: perinucleolar compartment assembly inhibition; PC3M PTB-GFP, PNC prevalence imaging, 16 h; active compounds read low; activity change (PNC), negative = inhibition, % at 10 µM; 140,000 compounds, 3.1% hits;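 active means readout at or below -70, meaning at least 70% loss of cells showing the perinucleolar compartment, a nuclear body marking cancer cells; inconclusive means readout between -30 and a set limit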
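Read-out is percentage of cells bearing a perinucleolar compartment, from automated 20x imaging of fixed, Hoechst-stained PC3M PTB-GFP cells. Cells were seeded 4 h, then exposed 16 h to compound (23 nl of library stock) in duplicate plates.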
IMPase cell inh: IMPase inhibition in cells; CHO-M1 cells, IP1 accumulation, HTRF TR-FRET ratio; inhibition (IP1 accumulation), % at 46.1 µM; 120,000 tested, under 10 active; AID 901; active means well fitted curve in the direction sought with a large enough effect in the signal ratio, not every such curve was filed as active; inconclusive means small, poorly fitted or top-dose-only effect, or a change in a side signal; inactive means no such curve, though single readings can be large or run the other way; the % refers to the signal ratio;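 further: cells stimulated with carbachol in lithium chloride buffer; higher means more IMPase inhibition seen as more IP1 and lower FRET ratio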
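CHO-M1 cells (CHO stably expressing M1 receptor), compound up to 46 uM final, stimulated with carbachol (50 uM as added) in buffer with 50mM LiCl, pH 7.4, 30 min at 37C. Cytosolic IP1 read by TR-FRET; AC50 from Hill fits.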
LMNA splice mod: LMNA splicing modulation; HeLa LMNA splicing GFP/RFP minigene ratio, 48 h; Potency, µM (doses to about 46.1 µM), most hits filed as inhibitors; 200,000 compounds, 0.01% hits; AID 1487; active means well fitted inhibition curve with a large enough effect in the signal ratio, with a control signal flat, not every such curve was filed as active; inconclusive means small, poorly fitted or top-dose-only effect, or effect the other way, or a change in a side signal; the % refers to the signal ratio
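S3 HeLa cells stably expressing lamin A-EGFP splicing minigene plus DsRed2, 600 cells/well, 48 h compound exposure at 37C. Laser-scanning cytometry; analysed as GFP (500-530 nm)/RFP (575-640 nm) total intensity ratio; 0.5% DMSO vehicle.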
Each line names hits and unclear results; the compound was inactive in the other large screens; ! = a repeat was not active. In the library only some 10% were active in any assay of this set; here they are far more common. Unless noted, the call rests on the fitted dose curve; in most records, active means well fitted inhibition curve with a large enough effect (not every such curve was filed as active); inconclusive means small, poorly fitted or top-dose-only effect, or another doubt; inactive means no such curve, though single readings can be large or run the other way.

CC(C)CN(c1ccccc1)S(=O)(=O)c1nnc(NC(=O)C2CCCCC2)s1	none (no result: ALDH1A1 block, HPGD block, KinaseGlo FLuc, PNC assembly inh, IMPase cell inh)
COc1cccc2cc(C(=O)N3CCc4ccccc43)c(=O)oc12	none
Cc1ccc(S(=O)(=O)N/N=C/c2cc(Br)c(C)o2)cc1	ALDH1A1 block 5.6µM
COC(=O)C1=C(C)NC(=S)N(C(C)=O)C1c1ccccc1 (stereo not given)	ALDH1A1 block 25.1µM
N=c1ccn(Cc2ccc(Cl)c(Cl)c2)cc1	LMNA splice mod inconclusive
O=C(c1ccc2c(Cl)c3c(nc2c1)CCCC3)N1CCN(c2ccc(F)cc2)CC1	LMNA splice mod inconclusive (no result: IMPase cell inh)
CC(C)COP(=O)(CNC(=O)CN1C(=O)c2ccccc2S1(=O)=O)OCC(C)C	PNC assembly inh -82 (no result: IMPase cell inh)
CSc1ccc(Cl)c(C(=O)NCc2ccco2)c1	ALDH1A1 block inconclusive, HPGD block 15.8µM, PNC assembly inh inconclusive
CC1(c2ccccc2)CC(C)(C)N(C(=O)c2ccccc2Cl)c2ccccc21 (stereo not given)	none (no result: ALDH1A1 block, HPGD block, KinaseGlo FLuc, PNC assembly inh, LMNA splice mod)
COCc1oc2ccc(NS(=O)(=O)c3ccc(C)cc3)cc2c1C(=O)OC	none (no result: ALDH1A1 block, HPGD block, KinaseGlo FLuc, PNC assembly inh, LMNA splice mod)
CN1/C(=C\C(=S)NC(=O)c2cccc(Br)c2)C(C)(C)c2ccccc21	ALDH1A1 block 1µM, LMNA splice mod inconclusive (no result: HPGD block, KinaseGlo FLuc)
COc1ccccc1N1CCN(C(=O)CSc2nc3ccccc3[nH]2)CC1	PNC assembly inh inconclusive
Cn1nnc2c(sc3nc(N4CCOCC4)c4c(c32)CCCC4)c1=O	PNC assembly inh inconclusive, LMNA splice mod inconclusive
CC(Nc1nc2ncn(Cc3ccccc3)c2c(=O)[nH]1)C(=O)O (stereo not given)	HPGD block 28µM, PNC assembly inh inconclusive
O=C(CN1CCN(c2ccc(O)cc2)CC1)Nc1ccc2c(c1)OCCO2	ALDH1A1 block 9.5µM (no result: HPGD block, PNC assembly inh, IMPase cell inh, LMNA splice mod)
COc1cccc(CNC(=O)CCCn2c(=O)c3cccn3c3ccc(F)cc32)c1OC	none (no result: ALDH1A1 block, HPGD block, KinaseGlo FLuc, PNC assembly inh, IMPase cell inh)
Cn1cccc1C(=O)N1CCC2(CCCN(Cc3ccccc3)C2)CC1	none (no result: PNC assembly inh, IMPase cell inh, LMNA splice mod)
C=CCn1nnc2sc3c(c2c1=O)CCC(C)C3 (stereo not given)	ALDH1A1 block 18µM
N=c1ccn(Cc2ccc(Cl)cc2)cc1	ALDH1A1 block 25µM, PNC assembly inh inconclusive, LMNA splice mod inconclusive
Cc1ccc(C)n1-c1ccc(C(=O)NN)s1	ALDH1A1 block 14µM (no result: HPGD block, PNC assembly inh, IMPase cell inh)
O=C(O)CCn1[nH]c(=O)ccc1=O	PNC assembly inh -100
O=C(c1nc(-c2ccc(Cl)cc2)n2c1CCCCC2)N1CCN(c2ccc(F)cc2)CC1	none (no result: ALDH1A1 block, HPGD block, KinaseGlo FLuc, PNC assembly inh, IMPase cell inh)
CC(=O)Nc1ccc(-c2cc(NC(C)=O)n(-c3ccccc3)n2)cc1	none (no result: HPGD block, KinaseGlo FLuc)
CC(C)CN(CC(C)C)c1nnc(NC(=O)Cn2c(=O)oc3ccccc32)s1	ALDH1A1 block 1.4µM
N#Cc1ccc(N2C(=O)[C@@H]3C(C(=O)C(c4ccccc4)c4ccccc4)=NN[C@@H]3C2=O)cc1	ALDH1A1 block inconclusive (no result: IMPase cell inh)
Cc1ccc(C)c(S(=O)(=O)N/N=C/c2cccnc2)c1	ALDH1A1 block 8.9µM (no result: IMPase cell inh)
Cc1ccc2c(c1)CCCN2C(=O)NC1CCCCC1	none (no result: HPGD block, PNC assembly inh, IMPase cell inh)
CC(C)C(=O)N[C@H]1CCCN1C(=O)/C=C\c1ccccc1	none (no result: HPGD block, KinaseGlo FLuc, PNC assembly inh, IMPase cell inh, LMNA splice mod)
COc1ccc(NC(=O)/C=C/c2ccco2)cn1	ALDH1A1 block 7.1µM, LMNA splice mod inconclusive (no result: HPGD block, PNC assembly inh, IMPase cell inh)
Cc1ccc(SCCNS(=O)(=O)c2ccc(F)cc2)cc1	ALDH1A1 block 16µM
CCOc1cc(/C=C2\C(=O)N(CCc3ccc(OC)c(OC)c3)C(C)=C2C(=O)OC)ccc1O	ALDH1A1 block 11µM, HPGD block inconclusive (no result: IMPase cell inh)
Cn1c(-c2nc(-c3ccccc3)cs2)nc2ccccc21	ALDH1A1 block inconclusive, HPGD block inconclusive (no result: PNC assembly inh, LMNA splice mod)
Cc1cc(N=Cc2c(O)ccc3ccccc23)no1	ALDH1A1 block inconclusive (no result: HPGD block, KinaseGlo FLuc)
